# Experimental data: PubChem BioAssay
# Values joined by “and” are separate entries in the source; they are usually repeats but may differ in a detail not shown here. Equal values may be shown once. Records with an inconclusive call do not appear. Active and inactive are the calls of the source. Unless noted, the limit is not given here; nearly all actives have IC50 up to about 30 µM.
# Key:
# [1] = SU-DIPG-XXV glioma cell viability, MIPE5.0 library, qHTS (AID 1347068);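 as to IC50: cells exposed to compound for 48 hours before viability readout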
# [2] = sensitizers of A549 cells to miR-34 induction, primary screen, imaging, A549 dox-inducible miR-34, nuclei and caspase counts (AID 1347080;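 active = compounds whose cell count with miR-34 switched on is under 0.7 times the count with it off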); conditions: A549 miR-34 inducible, Hoechst nuclei count, 48 h
# [3] = liver-stage malaria parasite growth inhibition, primary screen, cell-based, HepG2, luciferase luminescence, HepG2 viability (AID 624349; in the data active = parasite load remaining mostly below about 12%, no sharp cut-off; inactive = mostly above about 10%;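 also: 100% = mean of DMSO negative control wells on the same plate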); conditions: P. berghei liver stage in HepG2, luciferase luminescence, concentration not given here; parasite load remaining: stronger effect = lower value; viability: measured here: HepG2 viability without parasites
# [4] = test system: Hepatitis C virus NS3 helicase; test: HCV NS3 helicase inhibitors, primary screen, biochemical, fluorescence polarization, LOPAC1280 library (AID 687035; in the data active = inhibition above about 37%); conditions: Purified HCV NS3 helicase, Cy5-dT15 ssDNA binding fluorescence polarization; stronger effect = higher value; concentration not given here
# [5] = Cy5 fluorescence quenching or enhancement artefacts, artefact control for HCV NS3 helicase inhibitor project, biochemical, LOPAC1280 (AID 687037; call rule not given here); conditions: Cy5-DNA-NS3h complex fluorescence interference counterscreen
# [6] = phospholipid biosynthesis inhibitors in animal cells, primary screen, cell-based, LOPAC library, screen 4 (AID 1347384; call rule not given here); conditions: phospholipid biosynthesis inhibition screen, at 10 µM
# [7] = viability rescue of complex I mutant cybrids, primary screen, cell-based, galactose medium, ATP luminescence (AID 1645843;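 active = z-score of at least 1.8 in each of two replicates, scored against plate mean and spread of sample wells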;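 also: positive z means more ATP and so rescue of galactose-driven cybrid death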); conditions: complex I mutant cybrid cells, 72 h, stronger effect = higher value
# [8] = survival rescue of mitochondrial mutant cells in low glucose, primary screen, MELAS cybrids, Rieske KO mouse fibroblasts, CellTiter-Glo (AID 1508586;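 active = mean z-score across replicates of 1.96 or higher in either the MELAS or the Rieske mutant cell line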;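 also: z relative to plate mean and SD of compound and empty wells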)
# [9] = stronger effect = lower value, cell number ratio, induced over uninduced
# [10] = measured here: relative caspase fold change +Dox/-Dox
# [11] = measured here: total cells with miR-34 induction, stronger effect = lower value
# [12] = measured here: total cells without miR-34 induction
structure (smiles),measurement,setting,value
O=C(C(c1ccccc1)c1ccccc1)N1CCN(CC(O)COc2cccc3ncccc23)CC1 (stereo not given),outcome,[1],inactive
O=C(O)c1ccccc1-c1ccc(/C=c2\sc3nc4cc(Br)cnc4n3c2=O)o1,outcome,[1],inactive
O=C1S/C(=C\c2ccc(OCc3cccc(B(O)O)c3)cc2)C(=O)N1Cc1ccc(F)cc1,IC50,[1],23.5 µM (active)
CCCCC[C@@H](O)CC[C@H]1[C@H](O)CC(=O)[C@@H]1CCCCCCC(=O)O,fold change,[2]; [9],0.971 (inactive)
same,fold change,[2]; [10],1.47
same,cell count,[2]; [11],5350
same,cell count,[2]; [12],5510
CCc1c(OCCCCCC(C)(C)c2nn[nH]n2)cc(O)cc1C(C)=O,fold change,[2]; [9],1.03 (inactive)
same,fold change,[2]; [10],0.73
same,cell count,[2]; [11],6030
same,cell count,[2]; [12],5840
O=C(Nc1cccc(C(F)(F)F)c1)c1cccc2cc(Oc3cc(CO)ncn3)ccc12,outcome,[1],inactive
C/C(O)=C1\C(=O)[C@@H]2[C@H]3c4c[nH]c5cccc(c45)C[C@H]3C(C)(C)N2C1=O,fold change,[2]; [9],1.02 (inactive)
same,fold change,[2]; [10],0.893
same,cell count,[2]; [11],2150
same,cell count,[2]; [12],2100
COc1nnc2ccc(N3CCC(c4ccc(OCCN5CCN(C)C(=O)[C@H]5C)cc4)CC3)nn12,outcome,[1],inactive
C[C@H](NC(=O)[C@H]1NCC[C@@H]1O)c1ccc(-c2noc(CCC3CCCC3)n2)cc1,outcome,[1],inactive
CC/C=C\C/C=C\C/C=C\C/C=C\C/C=C\CCCC(=O)O[C@H](COCCCCCCCCCCCCCCCC)COP(=O)([O-])OCC[N+](C)(C)C,fold change,[2]; [9],0.886 (inactive)
same,fold change,[2]; [10],1.31
same,cell count,[2]; [11],5330
same,cell count,[2]; [12],6010
Cc1ccc(Nc2cc(N[C@@H]3CCCC[C@@H]3N)nnc2C(N)=O)nc1C,outcome,[1],inactive
C=CC(=O)N1CCC(CNc2ncnc(N)c2-c2ccc(Oc3ccccc3)cc2)CC1,outcome,[1],inactive
O=C(O)CCCCCC[C@H]1C(=O)NC(=O)N1CCC(O)C1CCCCC1 (stereo not given in full),fold change,[2]; [9],1.09 (inactive)
same,fold change,[2]; [10],1.38
same,cell count,[2]; [11],6150
same,cell count,[2]; [12],5640
CC1=NN(c2ccc(C(=O)O)cc2)C(=O)/C1=C/c1ccc(-c2cc(C)c(C)cc2[N+](=O)[O-])o1,outcome,[1],inactive
CCCCCCCC(=O)CC[C@@H]1[C@@H](C/C=C\CCCC(=O)OC(C)C)[C@@H](O)C[C@H]1O,fold change,[2]; [9],0.954 (inactive)
same,fold change,[2]; [10],1.15
same,cell count,[2]; [11],5890
same,cell count,[2]; [12],6180
O=C1NC(=O)/C(=C/c2ccc3nccnc3c2)S1,parasite load remaining,[3],25.6% (inactive)
same,viability,[3],76.4%
same,inhibition,[4],0% (inactive)
same,fluorescence ratio (interference),[5],1 (inactive)
same,outcome,[1],inactive
same,fold change,[2]; [9],0.99 (inactive) and 0.764 (inactive)
same,fold change,[2]; [10],0.943 and 0.46
same,cell count,[2]; [11],3810 and 4630
same,cell count,[2]; [12],3850 and 6050
same,outcome,[6],inactive
same,z-score,[7],0.905 (inactive)
CC[C@@H]1[C@H](F)C(=O)N[C@@H]1COc1nccc2cc(C(N)=O)c(OC)cc12,outcome,[1],inactive
CCCCCC1OC(O)CC1SC[C@H](NC(C)=O)C(=O)O (stereo not given in full),fold change,[2]; [9],0.93 (inactive)
same,fold change,[2]; [10],1.14
same,cell count,[2]; [11],5580
same,cell count,[2]; [12],6010
C=CC(=O)N1CCC(C2CCNc3c(C(N)=O)c(-c4ccc(Oc5ccccc5)cc4)nn32)CC1 (stereo not given),outcome,[1],inactive
CCC1CCCCN1C(=O)n1ncc(C(O)(c2ccccc2)c2ccccc2)n1 (stereo not given),outcome,[1],inactive
C=CC(=O)N[C@H]1CCOC[C@H]1Nc1ncc2cc(-c3c(Cl)c(OC)cc(OC)c3Cl)ccc2n1,outcome,[1],inactive
O=C(O)CC1CCC(c2ccc(-c3ccc(Nc4ccc(C(F)(F)F)nc4)cn3)cc2)CC1 (stereo not given),outcome,[1],inactive
COc1ccc(-c2cnc3c(-c4cccc5ncccc45)cnn3c2)cc1,outcome,[1],inactive
same,fold change,[2]; [9],0.802 (inactive)
same,fold change,[2]; [10],0.646
same,cell count,[2]; [11],4530
same,cell count,[2]; [12],5640
same,z-score,"[8]; MELAS cybrid survival, CellTiter-Glo 48 h, stronger effect = higher value",-0.0268 (inactive)
same,z-score,"[8]; Rieske KO mouse fibroblast survival, CellTiter-Glo 72 h",-0.688
CCCCCCCC/C=C\CCCCCCCC(=O)OCC,fold change,[2]; [9],1 (inactive)
same,fold change,[2]; [10],0.399
same,cell count,[2]; [11],5610
same,cell count,[2]; [12],5590
COc1cc2c(NC3CCN(C4CCCCC4)CC3)nc(N3CCCN(C(C)C)CC3)nc2cc1OCCCN1CCCCC1,IC50,[1],5.9 µM (active)
CCCCC[C@](C)(O)/C=C/[C@H]1[C@H](O)CC(=O)[C@@H]1CCCCCCC(=O)O,fold change,[2]; [9],1 (inactive)
same,fold change,[2]; [10],1.58
same,cell count,[2]; [11],5750
same,cell count,[2]; [12],5720
CCOC(=O)C1=CCCCC1S(=O)(=O)Nc1ccc(F)cc1Cl (stereo not given),outcome,[1],inactive
